This note sets out measurements from PubChem BioAssay (EPA / NIEHS).

Broadly, the AC50 is the concentration giving half of the maximal activity seen.

Test [1] can be described thus: BSK_LPS_PGE2: BioMAP Diversity Plus: LPS Assay for Prostaglandin E2 (PGE2) Biomarker Activity (AID 2283082). As to conditions: primary human HUVEC with PBMC; actives raise or lower the signal. In short, it runs like this: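 HUVEC plus human PBMC co-culture stimulated with LPS; secreted PGE2 quantified by ELISA 24 h after chemical dosing. Activity fitted bidirectionally against DMSO baseline; parallel SRB staining (0.1% SRB after 10% TCA fixation, 560 nm) flags overt cytotoxicity.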

Read-out in test [2]: Macrophage colony-stimulating factor (MCSF), CSF1 (gene 1435)
As to the kind of experiment: BSK_LPS_MCSF: BioMAP Diversity Plus: LPS Assay for Macrophage colony-stimulating factor (MCSF) Biomarker Activity (AID 2283083). As to conditions: primary human HUVEC with PBMC; actives raise or lower the signal. In a few lines:
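HUVEC + PBMC co-culture (human primary), 24 h post-dose; M-CSF by ELISA; gain/loss of signal fitted bidirectionally vs DMSO baseline.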

Read-out in test [3]: Tissue Factor, F3 (gene 2152)
Briefly: BSK_LPS_TissueFactor: BioMAP Diversity Plus: LPS Assay for Tissue Factor Biomarker Activity (AID 2283084). As to conditions: primary human HUVEC with PBMC; actives raise or lower the signal. In short, it runs like this:
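HUVEC/PBMC co-culture, LPS-activated; CD142 ELISA read 24 h post-dose; bidirectional curve fit vs DMSO negative control.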

Read-out in test [4]: Tumor necrosis factor (Homo sapiens) (UniProt P01375)
Briefly: BSK_LPS_TNFa: BioMAP Diversity Plus: LPS Assay for Tumour Necrosis Factor alpha (TNFa) Biomarker Activity (AID 2283085). Particulars: primary human HUVEC with PBMC; actives raise or lower the signal. In a few lines: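 Human umbilical vein endothelial cells co-cultured with PBMC and stimulated with LPS. TNFa was measured by ELISA 24 h after chemical dosing, fitted bidirectionally relative to DMSO.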

Read-out in test [5]: Vascular cell adhesion molecule 1 (VCAM1), VCAM1 (gene 7412)
As to the kind of experiment: BSK_LPS_VCAM1: BioMAP Diversity Plus: LPS Assay for Vascular cell adhesion molecule 1 (VCAM1) Biomarker Activity (AID 2283086). As to conditions: primary human HUVEC with PBMC; actives raise or lower the signal. In short, it runs like this: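 Human umbilical vein endothelial cells co-cultured with PBMC and stimulated with LPS; VCAM-1 measured by ELISA 24 h after dosing. Bidirectional curve fitting against DMSO baseline; cytotoxicity tracked in parallel by SRB total-protein staining.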

Read-out in another test: CD38, CD38 (gene 952)
Briefly: BSK_SAg_CD38: BioMAP Diversity Plus: SAg Assay for CD38 Biomarker Activity (AID 2283087). Particulars: primary human HUVEC with PBMC; actives raise or lower the signal. In short, it runs like this:
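Human HUVEC plus PBMC co-culture stimulated with superantigen; CD38 measured by ELISA 24 h after chemical dosing. Fluorescence read-out, bidirectional fit against DMSO; cytotoxicity tracked in parallel by SRB and Alamar Blue.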

Read-out in the next test: CD40, CD40 (gene 958)
Briefly: BSK_SAg_CD40: BioMAP Diversity Plus: SAg Assay for CD40 Biomarker Activity (AID 2283088). Particulars: primary human HUVEC with PBMC; actives raise or lower the signal. In a few lines:
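HUVEC/PBMC co-culture, 24 h post-dose; CD40 by ELISA, fluorescence intensity; bidirectional fit vs DMSO negative control.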

Read-out in the next test: CD69, CD69 (gene 969)
As to the kind of experiment: BSK_SAg_CD69: BioMAP Diversity Plus: SAg Assay for CD69 Biomarker Activity (AID 2283089).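 On AC50: cell surface CD69 protein quantified by ELISA with fluorescence detection.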 As to conditions: primary human HUVEC with PBMC; actives raise or lower the signal. In short, it runs like this:
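Values derive from bidirectional fitting relative to DMSO vehicle. Cells: umbilical vein endothelium plus peripheral blood mononuclear cells, treated 24 h before fluorescent ELISA for CD69.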

Read-out in test [6]: Monocyte Chemoattractant Protein-1 (MCP1), CCL2 (gene 6347)
As to the kind of experiment: BSK_SAg_MCP1: BioMAP Diversity Plus: SAg Assay for Monocyte Chemoattractant Protein-1 (MCP1) Biomarker Activity (AID 2283090). Particulars: primary human HUVEC with PBMC; actives raise or lower the signal. In a few lines: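 MCP-1 levels in the endothelial–PBMC SAg co-culture were quantified by ELISA at 24 h post-dosing; both increases and decreases versus DMSO scored. Cytotoxicity monitored by SRB total protein in parallel cultures.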

Read-out in test [7]: E-selectin (Homo sapiens) (UniProt P16581)
As to the kind of experiment: BSK_SAg_Eselectin: BioMAP Diversity Plus: SAg Assay for Eselectin Biomarker Activity (AID 2283091). Particulars: primary human HUVEC with PBMC; actives raise or lower the signal. In short, it runs like this:
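E-selectin ELISA readout at 24 h post-dosing in human umbilical vein endothelial cell/PBMC co-culture; gain or loss of signal fitted relative to DMSO baseline.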

Read-out in test [8]: Monokine induced gamma interferon (MIG), CXCL9 (gene 4283)
Briefly: BSK_SAg_MIG: BioMAP Diversity Plus: SAg Assay for Monokine induced gamma interferon (MIG) Biomarker Activity (AID 2283092). Particulars: primary human HUVEC with PBMC; actives raise or lower the signal. In a few lines:
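Values reflect bidirectional fitting of ELISA-measured MIG against DMSO vehicle, taken 24 h after dosing of a co-culture of human umbilical vein endothelial cells and peripheral blood mononuclear cells.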

Test [9] can be described thus: BSK_SAg_PBMCCytotoxicity: PBMC Cytotoxicity Assessment in the BioMAP Diversity Plus: SAg Assay (AID 2283093).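 Further: PBMC viability measured as Alamar Blue reduction fluorescence at 546/580 nm; fitted both ways against DMSO so a hit may be loss or gain of signal.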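 On AC50: PBMC superantigen activated with SEB plus TSST-1 one hour after compound addition.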 As to conditions: primary human HUVEC with PBMC. In short, it runs like this:
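Human umbilical vein endothelial cells co-cultured with PBMC; PBMC (75,000/well) pre-treated with compound 1 h, then activated with SEB and TSST-1 (20 ng/mL final each) for 90 h. Alamar Blue added 6 h, fluorescence 546/580 nm; bidirectional fit versus DMSO.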

Read-out in test [10]: Interleukin-8 (IL8), CXCL8 (gene 3576)
Briefly: BSK_SAg_IL8: BioMAP Diversity Plus: SAg Assay for Interleukin-8 (IL8) Biomarker Activity (AID 2283094). As to conditions: primary human HUVEC with PBMC; actives raise or lower the signal. In short, it runs like this:
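Human umbilical vein endothelial cells co-cultured with PBMC, stimulated with superantigen; IL-8 measured by ELISA 24 h after chemical dosing. Bidirectional fitting versus DMSO; SRB staining in parallel cultures tracks cytotoxicity.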

The nature of test [11]: BSK_SAg_Proliferation: Cell Proliferation Assessment in the BioMAP Diversity Plus: SAg Assay (AID 2283095). Particulars: primary human HUVEC with PBMC. In short, it runs like this: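 Human umbilical vein endothelial cells co-cultured with PBMC; sulforhodamine B total-protein staining (0.1% SRB after 10% TCA fixation, absorbance 560 nm) at 96 h in sub-confluent culture. Fitted bidirectionally against DMSO.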

A short description of test [12]: BSK_SAg_SRB: Viability Assessment in the BioMAP Diversity Plus: SAg Assay (AID 2283096).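 Further: cells read one day after compound addition; hits may be either gain or loss of signal compared with DMSO.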 As to conditions: primary human HUVEC with PBMC. In short, it runs like this: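 Endothelial/PBMC primary human co-culture; compound 24 h; fix 10% TCA, stain 0.1% SRB, A560; protein content as cytotoxicity proxy; bidirectional curve fit, DMSO = baseline.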

Active and inactive are the calls of the source. How the source made its calls: active means hit-call score of the fitted dose curve at least 0.9, where 1 is the maximum; inactive means score below 0.9.

Chain of E-selectin (Homo sapiens) (P16581 whole entry, looked up): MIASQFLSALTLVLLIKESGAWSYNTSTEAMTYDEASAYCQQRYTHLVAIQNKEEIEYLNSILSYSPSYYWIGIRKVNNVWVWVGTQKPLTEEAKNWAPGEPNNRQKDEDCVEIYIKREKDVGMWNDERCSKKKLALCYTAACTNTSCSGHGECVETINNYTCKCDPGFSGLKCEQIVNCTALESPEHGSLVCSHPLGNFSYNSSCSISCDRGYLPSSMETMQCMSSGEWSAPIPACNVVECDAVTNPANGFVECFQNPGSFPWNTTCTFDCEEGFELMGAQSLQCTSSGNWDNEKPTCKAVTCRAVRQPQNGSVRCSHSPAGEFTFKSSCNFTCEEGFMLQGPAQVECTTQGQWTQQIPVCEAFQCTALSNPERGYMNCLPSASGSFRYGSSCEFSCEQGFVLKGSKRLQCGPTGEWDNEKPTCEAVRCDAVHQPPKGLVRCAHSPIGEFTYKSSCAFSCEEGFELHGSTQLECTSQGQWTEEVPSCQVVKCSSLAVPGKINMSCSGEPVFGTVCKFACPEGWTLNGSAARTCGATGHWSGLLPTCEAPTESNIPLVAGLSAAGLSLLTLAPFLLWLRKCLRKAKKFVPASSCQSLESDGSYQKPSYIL
Chain of Tumor necrosis factor (Homo sapiens) (P01375 whole entry, looked up): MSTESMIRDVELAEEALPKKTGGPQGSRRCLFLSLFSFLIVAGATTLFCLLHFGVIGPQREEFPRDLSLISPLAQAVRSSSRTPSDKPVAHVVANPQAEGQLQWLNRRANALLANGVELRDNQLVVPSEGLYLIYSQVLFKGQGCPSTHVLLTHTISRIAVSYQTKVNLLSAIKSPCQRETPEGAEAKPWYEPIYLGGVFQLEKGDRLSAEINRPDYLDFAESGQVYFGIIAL

For `CCCCCOC(=O)c1ccccc1C(=O)OCCCCC`, the half-maximal activity concentration (AC50) is 17.7 µM (active) in [1]; 26.5 µM (active) in test [2]; 20 µM (active) in [4]; 20 µM (active) in test [5]; 31.6 µM (active) with CD38, CD38 (gene 952); 24.8 µM (active) in the test with CD40, CD40 (gene 958). Also, the AC50 is 20 µM (active) with CD69, CD69 (gene 969); 32.4 µM (active) in [7]; 30.8 µM (active) in test [10]; 31.9 µM (active) in test [11]; 32.4 µM (active) in test [12]. Further, the result in [3], in [6], in test [8] and in test [9] was inactive.

For `OCCCl`, the outcome in test [1] was “inactive”; in [2], “inactive”; in test [3] it was “inactive”; in test [4] it was “inactive”; in test [5] it was “inactive”; in the test with CD38, CD38 (gene 952) it was “inactive”. Further, the outcome was “inactive” with CD40, CD40 (gene 958); “inactive” with CD69, CD69 (gene 969); “inactive” in test [6]; “inactive” in test [7]; “inactive” in test [8]; “inactive” in test [9]. The result in test [10], in test [11] and in test [12] was inactive.

As for `O=C(O)C1C2CCC(O2)C1C(=O)O` (stereo not given), the outcome in test [1] is “inactive”; in [2] it was “inactive”; in [3], “inactive”; in test [5], “inactive”; with CD38, CD38 (gene 952) it was “inactive”; with CD40, CD40 (gene 958), “inactive”. The outcome is “inactive” with CD69, CD69 (gene 969); “inactive” in test [6]; “inactive” in [7]; “inactive” in test [8]; “inactive” in test [9]; “inactive” in test [10]. The AC50 in test [4] was 6.16 µM (active); in test [11], 18.6 µM (active); in test [12], 25.6 µM (active).

`C1=Cc2cccc3cccc1c23`: the outcome is “inactive” in test [1]; “inactive” in [2]; “inactive” in test [3]; “inactive” in test [4]; “inactive” in test [5]; “inactive” with CD38, CD38 (gene 952). Also, the outcome was “inactive” with CD40, CD40 (gene 958); “inactive” in the test with CD69, CD69 (gene 969); “inactive” in [6]; “inactive” in test [7]; “inactive” in test [8]; “inactive” in test [9]. In addition, the result in test [10], in [11] and in [12] was inactive.

For the molecule `ClC1=C(Cl)C2(Cl)C3C(Cl)C=CC3C1(Cl)C2(Cl)Cl` (stereo not given), the outcome in test [1] was inactive. Further, the AC50 in test [2] is 29.5 µM (active); in [3], 32.2 µM (active); in [4] it was 33.5 µM (active); in [5] it was 33.7 µM (active); in the test with CD38, CD38 (gene 952) it was 32.6 µM (active); in the test with CD40, CD40 (gene 958) it was 25.7 µM (active). Besides, the AC50 was 31.8 µM (active) with CD69, CD69 (gene 969); 31.6 µM (active) in test [6]; 31.1 µM (active) in test [7]; 36.8 µM (active) in [8]; 13 µM (active) in test [9]; 27.9 µM (active) in [10]. The AC50 in test [11] is 10.9 µM (active); in test [12], 31.7 µM (active).

Turning to `O=Cc1ccco1`, the outcome in [1] was “inactive”; in [2], “inactive”; in test [3], “inactive”; in test [4], “inactive”; in test [5], “inactive”; with CD38, CD38 (gene 952), “inactive”. Also, the outcome in the test with CD40, CD40 (gene 958) is “inactive”; with CD69, CD69 (gene 969), “inactive”; in test [6] it was “inactive”; in test [7] it was “inactive”; in test [8], “inactive”; in [9], “inactive”. Also, the outcome in [10], in [11] and in test [12] was inactive.

For `CC(C)(C)OOC(C)(C)CCC(C)(C)OOC(C)(C)C`, the outcome is “inactive” in test [1]; “inactive” in test [2]; “inactive” in [3]; “inactive” in test [4]; “inactive” in [5]; “inactive” in the test with CD38, CD38 (gene 952). For the same molecule, the outcome with CD40, CD40 (gene 958) was “inactive”; with CD69, CD69 (gene 969) it was “inactive”; in test [6] it was “inactive”; in [7], “inactive”; in test [8] it was “inactive”; in [9] it was “inactive”. Besides, the outcome in test [10], in [11] and in test [12] was inactive.

Turning to `Cc1ccc(N)c(N)c1`, the AC50 in test [1] was 20 µM (active); in [2], 11.5 µM (active); in test [5], 9.77 µM (active); in the test with CD40, CD40 (gene 958) it was 7.11 µM (active); in [7] it was 4.36 µM (active). Also, the outcome in test [3] was “inactive”; in test [4], “inactive”; with CD38, CD38 (gene 952) it was “inactive”; with CD69, CD69 (gene 969) it was “inactive”; in test [6], “inactive”; in test [8], “inactive”. For the same molecule, the result in [9], in test [10], in test [11] and in [12] was inactive.
